Reference: the supplement of paper PMC4723716
In all, about 3,600 compounds were measured (“viability index relative to DMSO control”: median about 0.81, lowest 2% from about 0.13 on). Shown is part of a subset that was picked to be rich in the lowest values.

tested on: Plasmodium falciparum NF54 stage V gametocytes; assay: viability index relative to DMSO control (fraction); higher = less gametocyte killing; details: 1.25 µM, incubation time: 72 h
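Further: Saponin-lysis sexual stage assay in serum-free medium: MitoTracker Red CMXRos staining plus saponin, high-content imaging, particle count per well divided by plate mean of DMSO wells.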

Row | SMILES | viability index
1 | S=C(NN=Cc1ccccn1)NC1CC2C=CC1C2 (configuration not stated) | 0.0456
2 | Cc1cc(C)n(-c2ccc(NC(=O)C3CCN(Cc4cc(C)c(C)o4)CC3)cc2)n1 | 0.926
3 | Cc1ccc(Nc2nc(-c3ccccn3)cs2)cc1 | 0.127
4 | Cc1ccnc(Nc2nc(-c3ccccn3)cs2)c1 | 0.0192
5 | Cc1cccc(-c2nc3cc(NC(=O)c4ccc([N+](=O)[O-])o4)ccc3o2)c1 | 0.0679
6 | S=P(OCC1C(COP(=S)(c2ccccc2)c2ccccc2)C1(Cl)Cl)(c1ccccc1)c1ccccc1 (configuration not stated) | 0.562
7 | COc1cnc(-c2ccccn2)nc1NC(C)C | 0.0307
8 | COc1cc(Cl)c(C)cc1NC(=O)C1c2ccccc2C(=O)N(CC(C)C)C1c1cccs1 (configuration not stated) | 0.398
9 | O=[N+]([O-])c1ccc2nc(Nc3ccc(Cl)c(Cl)c3)c(Nc3ccc(Cl)c(Cl)c3)nc2c1 | 0.0962
10 | Cn1c(SCc2cccc([N+](=O)[O-])c2)nc2c(c1=O)SCC2 | 0.818
11 | CC(C)Nc1nc(-c2cccnc2)nc2ccccc12 | 1.12
12 | O=C(Nc1ccc2oc(-c3ccccc3F)nc2c1)c1ccc([N+](=O)[O-])o1 | 0.128
13 | OC(COc1ccc(OCC(O)CN2CCN(C3c4ccccc4-c4ccccc43)CC2)cc1)CN1CCN(C2c3ccccc3-c3ccccc32)CC1 (configuration not stated) | 0.754
14 | CCC(=O)NC(c1ccccc1Cl)c1cc(Cl)c2cccnc2c1O (configuration not stated) | 0.86
15 | CCCn1c(=N)c(C(=O)NC2CCCCC2)cc2c(=O)n3cccc(C)c3nc21 | 1.15
16 | O=C(Nc1ccc(Oc2ccc(OC(F)(F)F)cc2)cc1)C1CC1 | 0.693
17 | Cc1cc(NCCCN(C)C)c2ccccc2n1 | 0.888
18 | CCOC(=O)c1c(Cl)nnc(-c2ccccc2)c1-c1ccccc1 | 0
19 | CCOC(=O)C1CCCN(C(=O)c2c(C)oc3c2C(=O)c2ccccc2C3=O)C1 (configuration not stated) | 0.726
20 | CCOc1ccc2nc(C)cc(Nc3ccc(C)c(Cl)c3)c2c1 | 0.852
21 | Cc1n(C)c2ccccc2[n+]1CC(=O)c1ccccc1 | 0.785

Row | SMILES | viability index
22 | CCC(C)(C)c1ccc(Oc2ccc(NC(=O)c3ccc([N+](=O)[O-])o3)cc2)cc1 | 0.362
23 | CC(=O)N(C1=C(N2CCCCC2)C(=O)c2ccccc2C1=O)c1cccc(Cl)c1 | 0.144
24 | O=[N+]([O-])c1cc([N+](=O)[O-])c2cccnc2c1Nc1cccc2cccnc12 | 0.209
25 | CCCCOc1ccc(N(C(C)=O)C2=C(N3CCCCC3)C(=O)c3ccccc3C2=O)cc1 | 0.301
26 | CCCn1nc(Oc2nc(NCC)cc(OC)n2)ccc1=O | 0.859
27 | CC(NCCN1CCNCC1)c1cc(C(C)(C)C)cc2c1CCC2(C)C (configuration not stated) | 0.104
28 | Cc1ccc(-c2noc(C3CCN(C(=O)Nc4ccc(C#N)cc4)CC3)n2)o1 | 0.957
29 | CC(=O)N(C1=C(N2CCCCC2)C(=O)c2ccccc2C1=O)c1ccc(F)cc1 | 0.721
30 | CCC(=O)NC(c1cccc([N+](=O)[O-])c1)c1ccc2cccnc2c1O (configuration not stated) | 1.12
31 | O=C1CN(C(=O)CCC2CCCC2)C(c2ccc(F)cc2)c2cc(Cl)ccc2N1 (configuration not stated) | 0.751
32 | CCN1C(=Cc2sc3ccccc3[n+]2C)C=Cc2ccc(C)cc21 | 0.51
33 | CC(=O)N(C1=C(N2CCN(C)CC2)C(=O)c2ccccc2C1=O)c1cc(C)cc(C)c1 | 0.521
34 | O=[N+]([O-])c1cc(C(F)(F)F)cc([N+](=O)[O-])c1Sc1cccc2cccnc12 | 0.0789
35 | CC(C)NCC(O)Cn1c2ccc(Cl)cc2c2cc(Cl)ccc21 (configuration not stated) | 0.419
36 | CCn1c(CSc2nc(C)cc(C)n2)nnc1SCC(N)=O | 1.13
37 | COc1ccc(C2c3[nH]c4ccccc4c3C[C@H]3C(=O)N(CCC(C)C)CC(=O)N23)cc1 (some centres not stated) | 0.803
38 | O=[N+]([O-])c1ccc2nc(Nc3ccccc3)c(Nc3ccccc3)nc2c1 | 0.481
39 | Cc1cc(Nc2ccc(O)cc2)nc2cccc(O)c12 | 0.735
40 | S=C(NN=CC=NNC(=S)Nc1ccccc1)Nc1ccccc1 | 0.104
41 | O=C(Nc1ccc(-c2nc3ccccc3[nH]2)cc1)c1cccc(C(=O)Nc2ccc(-c3nc4ccccc4[nH]3)cc2)n1 | 0.0331
42 | CCCNC1=C(N(C(C)=O)c2ccc(C)cc2)C(=O)c2ccccc2C1=O | 0.0531

Row | SMILES | viability index
43 | CC1(C)C2CCC(C2)C1(C)NC(=S)NN=Cc1ccccn1 (configuration not stated) | 0.0373
44 | CCCOC(=O)C1=C(C)NC2=C(C(=O)CC(c3ccc(OC)c(OC)c3)C2)C1c1cccc(Br)c1 (configuration not stated) | 0.83
45 | Cc1c(CN2CCC(N3CCC(C(=O)NC4CC4)CC3)CC2)[nH]c2c(Cl)cccc12 | 0.865
46 | CC(=O)N(C1=C(N2CCOCC2)C(=O)c2ccccc2C1=O)c1ccc(I)cc1 | 0.14
47 | CCOC(=O)c1cnc2c(OC)cccc2c1Nc1ccc(C(C)=O)cc1 | 1.27
48 | CC(=O)Nc1nc(C)c(-c2csc(Nc3ccc(C)cc3)n2)s1 | 0.351
49 | C=CC[n+]1cccc2c3ccccc3ccc21 | 0.706
50 | O=C(O)c1ccc(S(=O)(=O)c2ccc3c(c2)C(=O)N(c2ccc(Sc4ccc([N+](=O)[O-])cc4)cc2)C3=O)cc1 | 0.887
51 | Cc1cc(N2CCN(C)CC2)nc2ccc(NC(=O)c3ccc(Br)o3)cc12 | 0.924
52 | CN(C)CCNc1c2c(nc3ccccc13)CCC2 | 0.953
53 | Cc1nc2sccn2c1-c1csc(Nc2ccccn2)n1 | 0.89
54 | CC(=O)N(C1=C(N2CCOCC2)C(=O)c2ccccc2C1=O)c1ccc(Cl)c(Cl)c1 | 0.351
55 | O=c1c(=Cc2ccc(-c3ccc([N+](=O)[O-])cc3Cl)o2)sc2nc3ccccc3n12 | 0.699
56 | O=C(Nc1ccc(-c2nc3ccccc3[nH]2)cc1)c1ccc(Cl)c(Cl)c1 | 1.03
57 | CCCCNC(=O)c1nn(-c2ccc(OC)cc2)c(=O)c2ccccc12 | 0.946
58 | N=c1n(CCN2CCCCC2)c2ccccc2n1CC(O)COc1ccc(Cl)cc1 (configuration not stated) | 0.746
59 | COC(=O)c1c(NC(=O)c2ccc(S(=O)(=O)N3CCOCC3)cc2)sc2c1CCN(C(C)=O)C2 | 0.76
60 | CCOC(=O)C1=C(C)NC2=C(C(=O)CC(c3ccc(OC)c(OC)c3)C2)C1c1ccccc1OC (configuration not stated) | 0.68
61 | CC(=O)Nc1ccc(-c2nc3c4ccccc4c4ccc(I)cc4c3[nH]2)cc1 | 0.762
62 | O=C(Nc1ccc(-c2nc3ccc(NC(=O)c4ccc(Br)o4)cc3[nH]2)cc1)c1ccc(Br)o1 | 1.1
